Source: the emibetuzumab library of Makowski et al. (2022)
The other results are listed elsewhere or left out. The hit rate among all sequences tested is not known here.

B1: VH:VL chains; a variant is named by its letters at X, in order (parent)
chain 1: QVQLVQSGAEVKKPGASVKVSCKASGYTFTDYXMHWVRQAPGQGLEWMGXVNPNXXXTTYNQKFEGRVTMTTDTSTSTAYMELRSLRSDDTAVYYCARXNXLDXWGQGTTVTVSS
chain 2: DIQMTQSPSSLSASVGDRVTITCSVSSSVSSIYLHWYQQKPGKAPKLLIYSTSNLASGVPSRFSGSGSGTDFTLTISSLQPEDFATYYCQVYSGYPLTFGGGTKVEIK

Variants of: B1
Assay: yeast display scFab, FACS + sequencing
Conditions: with MET
Outline: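 A yeast surface library of scFab variants carrying heavy-chain CDR mutations went through two magnetic enrichment rounds on Protein A beads coated with HGFR-Fc, then FACS. For sorting, cells were labelled for 3 h at room temperature with 1 nM HGFR-Fc and anti-Myc in PBSB containing 1% milk, and the top 50% of antigen-positive cells were gated. Input and round-3 sorted populations were deep sequenced in two replicates. A sequence was called an antigen binder if it appeared in both antigen-positive samples and a non-binder if it appeared only in the input.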

Variant	antigen binding call
YRKGDAGD	binds
FRGRGYAV	binds
FRGRGYVV	binds
FAAGSYAV	no binding
FRGRGYWV	binds
FRGRGYVA	binds
VTGEDAVV	no binding
SEEGTAGA	no binding
YGGTSYSV	no binding
YRGRGYWV	binds
FRGRGDWV	binds
SRGRGYSV	no binding
YRGRGYWA	binds
YRGRGYSV	binds
DRGRGDWV	no binding
FAGGGDWV	no binding
VRATGYWA	no binding
AKERGDGV	no binding
VETEGDAV	no binding
FRGRGAWV	binds
FKGRGVWV	no binding
ARGRGAWV	no binding
FKGRGAWV	binds

Variant	antigen binding call
YGGRGDWV	no binding
YRGRGVWV	binds
VTGGGDGA	no binding
YEGGADVA	no binding
YRGGASAA	binds
DAGGAAAA	no binding
DAGGAAVA	no binding
VRGGGSAA	binds
VEGGGSSA	no binding
VEGGGDAA	no binding
YRGGGSAA	binds
YRGRGSAF	binds
YRGGAAAA	binds
DTKAASSA	no binding
SEGGSAAY	no binding
DEGGTDGV	no binding
YEERTAAA	no binding
YRGGTAAA	binds
VRGRSSAA	binds
VREGSSAA	no binding
DEGGTAAA	no binding
YRGRTAAA	binds
YRAGGYGF	binds

Variant	antigen binding call
YRGRGYVS	binds
YRGRGYGS	binds
YRAGGVGF	binds
YRTRDVGF	no binding
DKTGDDVF	no binding
SEKKDYSA	no binding
DGGGGYWF	no binding
YRGRGYGF	binds
YRGGGYGF	no binding
YEGGGYSF	no binding
DRGGGDGV	no binding
YRGRGYGA	binds
YRGGGDGF	binds
YTGGDDGF	no binding
SETGADVA	no binding
VTGTGSLD	no binding
YTGRGSGV	binds
DTGRGSGV	no binding
YTGRGSLD	binds
FTGRGAGV	no binding
YTGTSSLD	no binding
YRARGASA	binds
DRAGDDSA	no binding

Variant	antigen binding call
YRARSASA	binds
YRAGGASA	binds
YRAGGDSA	binds
VEGTGVGD	no binding
DAGKGAVY	no binding
STTGGDGV	no binding
FAKTDAGF chain 1 G108D	no binding
SGRGNAGD	no binding
YATKGFGD	no binding
FRTKGAAD	binds
YRAKGAAD	binds
FTAGGAAD	no binding
FRGEGAAD	binds
FKGEGAAD	no binding
YRTKGAAD	binds
ATGGGYVA	no binding
YKRGAAGD	binds
YKRGSAGD	binds
YKRAAYGD	no binding
YRRGAAGD	binds
YTRGAASD	no binding
FEKGSDVA	no binding
VETEGDVY	no binding

Variant	antigen binding call
FTGEDDVY	no binding
VEGGTAGS	no binding
DKEGGSSS	no binding
YKGKGAGS	binds
YKGKGSVS	binds
YKGGGAGS	binds
YKGRSSSS	binds
DAGGGSSS	no binding
DEGGGAGS	no binding
YKGKGYVD	no binding
YEKEDYLA chain 1 G108D	no binding
FAKEGDGD	no binding
YKRGGAGS	binds
YKGKGSGA	binds
YKGKGSSS	binds
YKGKGSGS	binds
VKAGGDGS	no binding
YTGTGSGA	no binding
YARGGAGA	no binding
DTAESDLD	no binding
SEARSSWV	no binding
YKGRAAGS	binds
YKGKGAWS	binds

Variant	antigen binding call
VKGRADGS	no binding
AKGRAAAS chain 1 D103N	no binding
DKEGGDAV	no binding
FEKEGDAA	no binding
YTARDVGV	no binding
YRARGFGV	binds
YTERGFGV	no binding
YRARGVGV	binds
YRARGYGV	binds
YRARGSGV	binds
YRARGAGV	binds
YRARGAWV	binds
YRARGDGV	binds
YAAGGDGV	no binding
YRARSAWV	binds
YRAETDGV	no binding
SEEGTAGD	no binding
YAKGDYSV	no binding
SETTDSLD	no binding
ARGRGAAD	binds
AGGRGDVD	no binding
ARGRGAAS	binds
AAEGDAAD	no binding
